# From PubChem
# GPR151 ag: activators of human GPR151, primary screen, cell-based, PathHunter beta-arrestin, luminescence; G-protein coupled receptor 151 (Homo sapiens), Q8TDV0; PathHunter beta-arrestin GPR151 cells; activation, % at 11.2 µM; 1% of 650,000 active; in the data active = activation above about 4.9%
# MITF primary: MITF inhibitors, primary screen, biochemical, AlphaScreen, human | Microphthalmia-associated transcription factor (Homo sapiens), O75030 | AlphaScreen MITF homodimerization, bead proximity signal | inhibition, % at 2.6 µM | 0.91% of 650,000 active | AID 1259374, 2018; in the data active = inhibition above about 50%
# Target sequence (O75030 whole entry, looked up): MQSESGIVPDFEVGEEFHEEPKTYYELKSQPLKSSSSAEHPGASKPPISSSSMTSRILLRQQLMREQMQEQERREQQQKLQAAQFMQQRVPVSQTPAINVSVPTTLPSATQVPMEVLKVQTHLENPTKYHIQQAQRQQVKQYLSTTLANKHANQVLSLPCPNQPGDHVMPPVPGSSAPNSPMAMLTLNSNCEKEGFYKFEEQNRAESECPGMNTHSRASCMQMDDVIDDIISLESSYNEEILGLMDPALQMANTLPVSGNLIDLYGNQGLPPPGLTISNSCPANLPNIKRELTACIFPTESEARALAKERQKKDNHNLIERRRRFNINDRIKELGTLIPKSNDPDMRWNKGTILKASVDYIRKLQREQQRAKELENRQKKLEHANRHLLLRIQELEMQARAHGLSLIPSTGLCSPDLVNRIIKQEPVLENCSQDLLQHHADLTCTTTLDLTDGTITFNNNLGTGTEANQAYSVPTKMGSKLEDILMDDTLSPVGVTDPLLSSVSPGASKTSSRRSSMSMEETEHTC
# FBW7 activator: FBW7 E3 ligase activators, primary screen, biochemical, AlphaScreen, human. AlphaScreen FBW7–phospho-cyclin E peptide binding, activator screen. normalized activity (activation), % at 26.1 µM. 0.13% of 650,000 active; in the data active = normalized activity above about 1.9%;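 also: purified mutant Fbw7 with reduced substrate affinity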
# TEAD-YAP block: TEAD-YAP interaction inhibition, primary screen, TEAD-YAP interaction inhibitor project, luminescence, HEK-TIYL cells | TEAD-Gal4/YAP UAS-luciferase luminescence | inhibition, % at 9.12 µM | 1.4% of 640,000 active; in the data active = inhibition above about 32%
# A number is an active result; i = inactive. Compounds with a hit are over-represented: about 3.5% of the library has one in this group of screens.
SMILES,GPR151 ag,MITF primary,FBW7 activator,TEAD-YAP block
Nc1nonc1C(=O)N/N=C/c1ccccc1O,i,63,i,i
N#Cc1ccc(NC(=O)CSc2ccc(Br)cc2)cc1,i,i,i,i
OCc1ccc(OCc2cccc(Cl)c2)cc1,i,i,i,i
Cc1ccc(Cc2cnc(NC(=O)/C=C/c3ccco3)s2)cc1,i,i,i,58.0
CCCC(C)C(=O)N1CCN(c2ccc(F)cc2)CC1 (stereo not given),i,i,i,i
COc1cccc(C(=O)NNc2nc3c(C)cccc3s2)c1,i,i,i,i
O=C(O)c1cc(NS(=O)(=O)c2ccc(Cl)c(C(=O)O)c2)ccc1O,i,81,i,i
COC(=O)c1ccc(C)c(NS(=O)(=O)c2ccc(Cl)cc2)c1,i,i,i,54.2
COc1ccc(C(=O)NC(=S)Nc2ccc(C(=O)OC(C)C)cc2)cc1Br,i,i,i,i
COc1ccc(CCNc2nc(NC3CCC(O)CC3)nc3c2ncn3-c2ccccc2)cc1 (stereo not given),i,i,i,48
Clc1ccc(-n2ncc3c(N4CCOCC4)ncnc32)cc1,i,i,i,79.5
CC(C)=CC(=O)N1CCC(Oc2ccc(C(=O)NCCc3ccccc3)cc2)CC1,i,i,i,i
CCOc1ccccc1NC(=O)C1=C(C)NC(=O)NC1c1ccc(N(C)C)cc1 (stereo not given),i,i,i,i
Cc1c(NC(=O)Cc2ccc(Cl)cc2)c(=O)n(-c2ccccc2)n1C,i,i,i,i
COc1ccc(CNC(=O)c2cc(-c3cn[nH]c3)ccc2NC(=O)C2COc3ccc(OC)cc3C2)cc1 (stereo not given),i,i,i,i
Cc1ccc(N2C(=O)c3ccncc3C2=O)cc1,i,i,i,i
CN1CCN(Cc2cc([N+](=O)[O-])c3cccnc3c2O)CC1,i,76,i,i
COc1ccc(Nc2nc(C)cc(NCc3cccc(C(F)(F)F)c3)n2)cc1,i,i,i,38
O=C(NCc1nc2ccccc2[nH]1)c1cccc(-c2ccc(N3CCOCC3)nc2)c1,i,i,i,43
CC1CCCC(NC(=O)C2N(Cc3ccc(F)cc3)C(=O)C3C(C(=O)Nc4cc(Cl)cc(Cl)c4)C4C=CC32O4)C1C (stereo not given),i,i,i,i
CCCc1nn2c(N)c(/C=C3\C=CC(=O)C(OCC)=C3)c(=O)nc2s1,i,i,i,i
CN(C)c1ccc(/C=C/c2cc[n+](C)cc2)cc1,i,i,i,44
CCOc1ccc(NS(=O)(=O)c2ccc(CN3C(=O)c4cccnc4C3=O)cc2)cc1,i,i,i,i
CCN1/C(=C/c2cccc[n+]2C)C=Cc2cc(C)ccc21,i,i,i,81.4
COc1ccc(C(=O)OCc2ccc([N+](=O)[O-])cc2Cl)cc1OC,i,i,i,i
SMILES,GPR151 ag,MITF primary,FBW7 activator,TEAD-YAP block
CCN1C(=O)S/C(=C\c2ccc(Cl)cc2)C1=O,i,i,i,i
CCNc1nc(NCC)nc(NNC(=S)Nc2ccc(OCC)cc2)n1,i,i,i,i
Cc1c([N+](=O)[O-])c2ccc(O)c(CN(C)C)c2n1-c1ccccc1,i,i,i,i
CSc1nnc(NC(=O)c2ccccc2C)s1,i,i,i,41
CCOC(=O)c1c(C)[nH]c2ccc(Oc3nc(OC)cc(OC)n3)cc12,i,i,i,41.1
CCOc1ccccc1NC(=O)/C=C/c1ccc(OC)cc1,i,i,i,i
CC(=O)Nc1ccc(Nc2cc(C)nc(Nc3ccc4ncccc4c3)n2)cc1,i,i,i,i
CN1CCN(Cc2cc(CSc3ccccc3)c3cccnc3c2O)CC1,i,65,i,81
CCS(=O)(=O)N1CCN(Cc2cc(Br)ccc2O)CC1,i,54,i,i
O=C(NN1C(=O)CSC1=S)C(=O)NN1C(=O)CSC1=S,i,64,i,i
Cc1ccc(S(=O)(=O)Cc2ccc(C(=O)N3CCN(c4ccccc4)CC3)o2)cc1,i,i,i,40
O=C(NCCCc1ccccc1)c1cc([N+](=O)[O-])ccc1Cl,i,i,i,53.0
CCOC(=O)c1sc2nc(CC(=O)OC)nc(NC3CCCCCC3)c2c1C,i,i,i,i
O=C(/C=C/c1ccc(Cl)cc1Cl)Nc1ccccc1F,i,i,i,47
CCN1CCN(C(=O)C(C)N(c2ccc(Oc3ccccc3)cc2)S(C)(=O)=O)CC1 (stereo not given),i,i,i,i
CCC1=Nc2cc(C(=O)NC)ccc2Sc2ccccc21,i,i,i,i
COC(=O)c1c(C)oc2ccc(NS(=O)(=O)c3ccc(C(C)(C)C)cc3)cc12,i,i,i,i
CC(=O)c1ccc(NC(=O)CSc2ccc3nnc(-c4ccc(F)cc4)n3n2)cc1,i,i,i,i
COc1ccc(-c2nc3ccccc3c(=O)n2NCc2ccccc2Br)cc1OC,i,i,i,i
Cc1ccc(C(=O)/C(=C\c2cccs2)c2nc3ccccc3o2)cc1,i,i,i,72.7
COc1ccc(/C=N/N2CCOCC2)cc1COc1ccc([N+](=O)[O-])c(C)c1,i,i,i,i
Nc1ccc2oc(-c3cc(I)ccc3Cl)nc2c1,i,i,i,34
CCOC(=O)c1c(NC(=O)c2sc3ccccc3c2Cl)sc2c1CCC(C(C)(C)C)C2 (stereo not given),i,i,i,i
Cc1ccc(/C=C/c2ccc(N(C)C)cc2)[n+](C)c1,i,i,i,70
CC(C)n1cnc2c(NCCCN3CCCC3=O)nc(NCCCN3CCCC3=O)nc21,i,i,i,i
SMILES,GPR151 ag,MITF primary,FBW7 activator,TEAD-YAP block
COc1cccc(/C=N/NC(=O)c2ccc(-c3ccccc3)cc2)c1O,i,i,i,83
Cc1cccc2sc(NC(=O)CSc3nnnn3-c3ccccc3)nc12,i,i,2.0,i
Cc1ccc(-c2nnc(-c3ccccc3C)o2)cc1,i,i,i,i
CC(=O)c1cccc(NC(=O)CCC(=O)Nc2cccc(C(C)=O)c2)c1,i,i,i,i
Cc1ccc(-n2ncc3c(N4CCOCC4)ncnc32)cc1C,i,i,i,79
COc1cccc(CN2CCN(C(=O)c3cccc(Cl)c3)CC2)c1OC,i,i,i,i
O=C(/C=C/c1ccccc1)Nc1sc2c(c1C(=O)O)CCCC2,i,i,i,49
COc1ccc(/C=C/C(=O)c2ccc(S(=O)(=O)NCc3cccnc3)cc2)cc1,i,i,i,35
N[C@H](Cc1cc(F)cc(F)c1)c1nc2ccc(-c3ccncc3)cc2[nH]1,i,i,i,i
COc1ccccc1NC(=O)N1CCC2(CC1)OCCc1c2[nH]c2ccccc12,i,i,i,i
COC(=O)CCC(=O)Nc1ccc(-c2nc3ccc(C)cc3s2)cc1,i,i,i,72.4
c1ccc(Cn2c(C3COc4ccccc4O3)nc3ncc(-c4ccncc4)cc32)cc1 (stereo not given),i,i,i,47
CC(=O)Oc1ccc2cc(NC(=O)c3cccc(C)c3)c(=O)oc2c1,i,i,i,38
O=C(Nc1ccc(F)cc1F)c1ccc(Cl)c([N+](=O)[O-])c1,i,i,i,56
